# Compound activity as filed in PubChem.
# DUX4 txn inh – DUX4-mediated transcription inhibition | 37,000 tested, 0.8% active | 293T-iDUX4 ZSCAN4-Gaussia luciferase reporter, 24 h; stronger effect = lower value | activity change, negative = inhibition, % (no concentration beside the values) | AID 1224904;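 active = mean inhibition of at least 10% in the main channel, exceeding the control channel by a set limit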;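 also: 0% = median of neutral control wells and -100% = median of positive control wells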
# Numbers without * were called inactive; ! = a repeat was not active. This excerpt belongs to a sample that is enriched for hits.
SMILES,DUX4 txn inh
O=C(Cc1ccccc1)N1CC(=O)N2[C@@H](CO)[C@H](c3ccc(C#CCc4ccccc4)cc3)[C@@H]2C1,0
O=C(Cc1ccccc1)N1CC[C@H]2[C@H](CO)Nc3ccc(C#Cc4ccccc4)cc3[C@H]21,9
C[C@H](CO)N1C[C@H](C)[C@@H](CN(C)Cc2ccc(Cl)c(Cl)c2)OCCCC[C@H](C)Oc2ccc(NC(=O)c3ccncc3)cc2C1=O,3
C[C@H]1CN([C@@H](C)CO)C(=O)CCCn2nncc2CO[C@@H]1CN(C)Cc1ccc(C(F)(F)F)cc1,-4
CCCNC(=O)N1[C@@H]2Cn3c(ccc(-c4ccccc4OC)c3=O)[C@H]1[C@@H](C(=O)N(C)C)[C@@H]2CO,4
C[C@H]1CN([C@@H](C)CO)C(=O)c2c(c3ccccc3n2C)-c2ccccc2CO[C@@H]1CN(C)Cc1cccc(O)c1,-45*
C(=C\c1ccc(C2[C@@H]3CN(Cc4ccc5c(c4)OCO5)C[C@H]2N3)cc1)/c1ccccc1 (stereo partly drawn),-41*!
O=C(c1cnccn1)N1C[C@@H]2N[C@H](C1)C2c1ccc(/C=C/c2ccccc2)cc1 (stereo partly drawn),-5
N#Cc1ccc(-c2ccc(C3[C@@H]4CN(C(=O)C5CCCCC5)C[C@H]3N4)cc2)cc1 (stereo partly drawn),-52*!
Cc1noc(C)c1NC(=O)Nc1ccc2c(c1)C(=O)N([C@H](C)CO)C[C@@H](C)[C@@H](CN(C)C(=O)NC1CCCCC1)OCCCC[C@H](C)O2,6
CCCNC(=O)N1[C@H](CO)[C@H](c2ccc(-c3cccc(OC)c3)cc2)[C@@H]1C#N,-2
CN(C)CC(=O)Nc1ccc2c(c1)[C@@H]1C[C@@H](CC(=O)NCc3ccc(-c4ccccc4)cc3)O[C@H](CO)[C@@H]1O2,-5
CN1C(=O)c2cc(NC(=O)Nc3ccccc3F)ccc2OC[C@@H]2O[C@@H](CC(=O)NCc3ccc(-c4ccccc4)cc3)CC[C@@H]21,0
C[C@H]1CN([C@@H](C)CO)C(=O)c2c(c3ccccc3n2C)-c2ccccc2CO[C@@H]1CN(C)Cc1ccc(-c2ccccc2)cc1,-41*
COCC(=O)N1CC2(CCN(C(C)=O)CC2)c2c([nH]c3cc(OC)ccc23)[C@H]1CO,13
C[C@@H]1CCCCO[C@H](CN(C)C(=O)Cc2ccccc2)[C@@H](C)CN([C@H](C)CO)C(=O)c2cc(NC(=O)CCCN(C)C)ccc2O1,-5
CCC(=O)N1CC(=O)N2[C@H](CO)[C@@H](c3ccc(C#CC4CCCCC4)cc3)[C@@H]2C1,-4
CN(C)C(=O)c1ccc(-c2ccc(C3[C@@H]4CN(Cc5cccnc5)C[C@H]3N4)cc2)cc1 (stereo partly drawn),4
COc1ccc2c3c([nH]c2c1)[C@H](CO)N(Cc1ccc(Cl)cc1)CC31CN(S(C)(=O)=O)C1,-45*
CC(C)CC#Cc1ccc([C@@H]2[C@H]3CN(S(=O)(=O)Cc4ccccc4)CCCCN3[C@H]2CO)cc1,-2
O=C(C[C@H]1C[C@H]2c3cc(NC(=O)Cc4ccncc4)ccc3O[C@H]2[C@H](CO)O1)NCCc1ccccc1,-21*
C[C@@H]1CN([C@@H](C)CO)C(=O)c2c(c3ccccc3n2C)-c2ccccc2CO[C@H]1CN(C)Cc1ccncc1,-6
CN(C)C(=O)c1ccc(-c2ccc3c(c2)[C@@H]2[C@@H](CCN2C(=O)C2CCOCC2)[C@H](CO)N3C)cc1,25
O=C(Nc1ccccc1F)N1C[C@H]2[C@@H](c3ccccc31)[C@H](CO)N2C(=O)Cc1ccccc1,0
COc1cccc(-c2ccc([C@H]3[C@@H](CO)N(C(=O)Cc4ccccc4)[C@H]3C#N)cc2)c1,4
SMILES,DUX4 txn inh
Cc1noc(C)c1NC(=O)N(C)C[C@H]1Oc2c(NC(=O)C3CCOCC3)cccc2C(=O)N([C@H](C)CO)C[C@@H]1C,-2
C[C@@H]1CN([C@@H](C)CO)C(=O)c2c(c3ccccc3n2C)-c2ccccc2CO[C@H]1CN(C)Cc1cccc(O)c1,-9
N#Cc1ccc(-c2ccc([C@H]3[C@H](CO)N4CCCCN(C(=O)Nc5ccc(F)cc5)C[C@@H]34)cc2)cc1,10
Cc1ccccc1-c1ccc([C@@H]2[C@@H](CO)N3CCCCN(S(=O)(=O)Cc4ccccc4)C[C@H]23)cc1,-45*
COc1ccc(C#Cc2ccc3c(c2)[C@@H]2[C@@H](CCN2C(=O)c2ccccc2F)[C@H](CO)N3C)cc1,4
N#Cc1ccc(-c2ccc([C@H]3[C@@H](CO)N4CCCCN(C(=O)Nc5ccc(F)cc5)C[C@H]34)cc2)cc1,-39*
O=S(=O)(c1ccccc1)N1CCCCN2[C@@H](CO)[C@H](c3ccc(C#CC4CCCC4)cc3)[C@@H]2C1,4
CC(C)NC(=O)NCC[C@H]1CC[C@H](NS(=O)(=O)c2ccc(Oc3ccccc3)cc2)[C@H](CO)O1,-3
C[C@@H]1CCCCO[C@H](CN(C)C(=O)Cc2ccccc2)[C@H](C)CN([C@H](C)CO)C(=O)c2cc(N(C)C)ccc2O1,-2
COc1ccc(-c2ccc3c(c2)[C@H]2[C@H](CCN2Cc2ccncc2)[C@@H](CO)N3)cc1,7
N#C[C@@H]1[C@@H](c2ccc(-c3cccc(F)c3)cc2)[C@H](CO)N1C(=O)c1cccnc1,1
C[C@@H]1CN([C@H](C)CO)C(=O)c2cc(N(C)C)ccc2O[C@@H](C)CCCCO[C@H]1CN(C)Cc1ccc2c(c1)OCO2,3
N#Cc1cccc(-c2ccc3c(c2)[C@H]2[C@H](CCN2Cc2ccncc2)[C@@H](CO)N3)c1,-47*
CCCNC(=O)C[C@@H]1CC[C@H]2[C@@H](COC[C@H](O)CN2Cc2ccccc2F)O1,4
N#C[C@H]1[C@@H](c2ccc(C#Cc3ccccc3F)cc2)[C@H](CO)N1C(=O)C1CCC1,1
C[C@@H](NC(=O)C[C@H]1CC[C@@H]2[C@H](COC[C@@H](O)CN2Cc2cc(F)ccc2F)O1)c1ccccc1,3
OC[C@@H]1Nc2ccc(C#Cc3cccc(F)c3)cc2[C@H]2NCC[C@@H]12,7
COc1ccccc1CN1[C@@H](CO)[C@H](c2ccccc2)C12CN(C(C)=O)C2,-6
O=C(c1cccc(F)c1)N1CC[C@@H]2[C@H]1c1cc(C#Cc3ccc(F)cc3)ccc1N[C@@H]2CO,-14*
C[C@H](CO)N1C[C@H](C)[C@@H](CN(C)S(C)(=O)=O)OCc2cnnn2CCCC1=O,-1
C/C=C/c1ccc([C@@H]2[C@@H](CO)N3CCCCN(C(=O)Nc4ccc(OC)cc4)C[C@@H]23)cc1,-27*
CCCC(=O)N1CCC2(CC1)CN(Cc1ccncc1)[C@@H](CO)c1[nH]c3cc(OC)ccc3c12,2
COc1ccc(-c2ccc(C3[C@@H]4CN(C(=O)c5cnccn5)C[C@H]3N4)cc2)cc1 (stereo partly drawn),-32*
C[C@H]1CN([C@@H](C)CO)C(=O)c2c(c3ccccc3n2C)-c2ccccc2CO[C@@H]1CN(C)Cc1cccc(C(=O)O)c1,3
O=C(Nc1cccc(F)c1)N1C[C@@H]2N[C@H](C1)C2c1ccc(-c2cncnc2)cc1 (stereo partly drawn),-7
CC(C)(C)[S@](=O)N1Cc2cc(C(=O)N3CCOCC3)nc(-c3cccc(-c4ccc(C#N)cc4)c3)c2[C@@H]1CCO,6
C[C@@H]1CN([C@H](C)CO)C(=O)c2cc(NC(=O)c3ccncc3)ccc2O[C@@H]1CN(C)Cc1ccc(Oc2ccccc2)cc1,2
CC(C)CC#Cc1ccc2c(c1)O[C@@H](CN(C)C(=O)c1ccccc1F)[C@@H](C)CN([C@H](C)CO)S2(=O)=O,-1
